Data: the supplement of paper PMC11732987, “Enantioselective OTUD7B fragment discovery through chemoproteomics screening and high-throughput optimisation” (Communications Chemistry, 2025)
Unmarked numbers belong to inactive results.

Compound: ClCC(=O)NC1(CCCC1)C#N
Experiment: log2 ratio of Biotin-Ahx-Ub-VS probe labelling (compound/DMSO); higher = less target engagement, active = hit call of the paper (q ≤ 0.05, log2 ratio ≤ -1)
Settings: compound concentration: 50uM; treatment time: 3 h
Procedure: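 Round 2 competitive ABPP in HEK293T lysate. Compounds were tested at 50 and 200 µM for 3 h, followed by Biotin-Ahx-Ub-VS enrichment and diaPASEF LC-MS/MS. Values are the average log2 ratio (compound/DMSO) from an unpaired t-test (n=3 treated, n=26 DMSO).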

Sequence of UniProt Q6GQQ9 (Q6GQQ9 whole entry): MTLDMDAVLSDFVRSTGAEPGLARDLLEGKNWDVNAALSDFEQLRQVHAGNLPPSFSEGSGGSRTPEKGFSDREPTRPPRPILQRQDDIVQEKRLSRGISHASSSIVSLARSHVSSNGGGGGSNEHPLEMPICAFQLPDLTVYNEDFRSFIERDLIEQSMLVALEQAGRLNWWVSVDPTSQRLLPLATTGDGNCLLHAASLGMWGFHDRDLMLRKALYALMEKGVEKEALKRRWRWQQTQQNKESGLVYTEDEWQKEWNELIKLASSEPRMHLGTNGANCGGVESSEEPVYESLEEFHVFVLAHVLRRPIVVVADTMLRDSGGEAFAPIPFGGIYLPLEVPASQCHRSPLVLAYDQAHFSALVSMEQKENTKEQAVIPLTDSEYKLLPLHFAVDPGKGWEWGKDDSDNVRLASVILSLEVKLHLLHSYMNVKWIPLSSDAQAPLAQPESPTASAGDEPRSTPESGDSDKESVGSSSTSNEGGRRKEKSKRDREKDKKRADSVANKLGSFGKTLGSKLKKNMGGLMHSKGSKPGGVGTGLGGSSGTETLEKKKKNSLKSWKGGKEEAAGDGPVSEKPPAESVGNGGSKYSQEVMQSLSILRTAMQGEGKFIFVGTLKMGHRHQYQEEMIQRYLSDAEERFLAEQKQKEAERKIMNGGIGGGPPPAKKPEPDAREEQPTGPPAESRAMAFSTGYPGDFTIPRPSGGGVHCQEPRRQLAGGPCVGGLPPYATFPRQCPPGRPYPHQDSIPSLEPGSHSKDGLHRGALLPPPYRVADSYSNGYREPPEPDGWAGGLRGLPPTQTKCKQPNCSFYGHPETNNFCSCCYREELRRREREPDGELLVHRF
Sequence of UniProt Q5T2D3 (Q5T2D3 whole entry): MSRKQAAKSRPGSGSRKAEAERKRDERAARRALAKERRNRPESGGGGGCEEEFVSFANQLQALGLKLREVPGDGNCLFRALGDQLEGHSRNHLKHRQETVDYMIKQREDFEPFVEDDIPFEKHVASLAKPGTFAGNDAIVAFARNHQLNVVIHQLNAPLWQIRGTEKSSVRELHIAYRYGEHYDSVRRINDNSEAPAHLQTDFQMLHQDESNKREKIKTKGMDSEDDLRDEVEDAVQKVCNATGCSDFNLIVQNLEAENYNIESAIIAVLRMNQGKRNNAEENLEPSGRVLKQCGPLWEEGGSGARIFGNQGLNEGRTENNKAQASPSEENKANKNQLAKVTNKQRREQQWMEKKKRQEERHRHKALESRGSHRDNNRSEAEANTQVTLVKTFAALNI
Sequence of UniProt Q53GS9 (Q53GS9 whole entry): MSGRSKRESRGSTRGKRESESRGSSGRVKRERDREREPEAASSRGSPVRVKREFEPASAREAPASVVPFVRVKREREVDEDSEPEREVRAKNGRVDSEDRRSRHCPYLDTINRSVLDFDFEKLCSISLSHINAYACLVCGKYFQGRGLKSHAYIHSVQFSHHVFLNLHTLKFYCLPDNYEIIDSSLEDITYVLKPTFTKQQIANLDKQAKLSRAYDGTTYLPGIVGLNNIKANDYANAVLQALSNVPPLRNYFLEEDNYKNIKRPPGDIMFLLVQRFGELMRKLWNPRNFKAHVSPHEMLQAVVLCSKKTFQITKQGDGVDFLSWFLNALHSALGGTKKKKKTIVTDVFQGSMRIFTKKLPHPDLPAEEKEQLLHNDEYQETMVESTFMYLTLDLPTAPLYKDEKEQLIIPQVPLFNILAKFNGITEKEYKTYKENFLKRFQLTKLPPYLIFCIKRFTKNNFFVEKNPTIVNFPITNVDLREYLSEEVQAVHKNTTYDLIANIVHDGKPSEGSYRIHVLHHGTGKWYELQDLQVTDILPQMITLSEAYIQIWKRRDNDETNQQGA
Sequence of UniProt P54578 (P54578 whole entry): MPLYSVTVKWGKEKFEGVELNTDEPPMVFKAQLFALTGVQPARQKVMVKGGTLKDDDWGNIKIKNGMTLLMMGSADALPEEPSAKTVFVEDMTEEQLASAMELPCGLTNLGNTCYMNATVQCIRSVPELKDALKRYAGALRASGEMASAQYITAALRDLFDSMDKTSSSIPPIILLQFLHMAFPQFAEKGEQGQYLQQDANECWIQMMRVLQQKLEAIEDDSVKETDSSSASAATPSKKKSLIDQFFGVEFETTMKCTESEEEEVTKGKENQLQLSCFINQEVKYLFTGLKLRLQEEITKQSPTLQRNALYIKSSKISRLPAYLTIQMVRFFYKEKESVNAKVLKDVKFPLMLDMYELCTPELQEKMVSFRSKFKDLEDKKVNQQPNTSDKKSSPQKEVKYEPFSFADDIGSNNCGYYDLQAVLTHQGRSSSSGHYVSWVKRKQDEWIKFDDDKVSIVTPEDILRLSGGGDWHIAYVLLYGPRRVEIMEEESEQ
Sequence of UniProt Q9UPU5 (Q9UPU5 whole entry): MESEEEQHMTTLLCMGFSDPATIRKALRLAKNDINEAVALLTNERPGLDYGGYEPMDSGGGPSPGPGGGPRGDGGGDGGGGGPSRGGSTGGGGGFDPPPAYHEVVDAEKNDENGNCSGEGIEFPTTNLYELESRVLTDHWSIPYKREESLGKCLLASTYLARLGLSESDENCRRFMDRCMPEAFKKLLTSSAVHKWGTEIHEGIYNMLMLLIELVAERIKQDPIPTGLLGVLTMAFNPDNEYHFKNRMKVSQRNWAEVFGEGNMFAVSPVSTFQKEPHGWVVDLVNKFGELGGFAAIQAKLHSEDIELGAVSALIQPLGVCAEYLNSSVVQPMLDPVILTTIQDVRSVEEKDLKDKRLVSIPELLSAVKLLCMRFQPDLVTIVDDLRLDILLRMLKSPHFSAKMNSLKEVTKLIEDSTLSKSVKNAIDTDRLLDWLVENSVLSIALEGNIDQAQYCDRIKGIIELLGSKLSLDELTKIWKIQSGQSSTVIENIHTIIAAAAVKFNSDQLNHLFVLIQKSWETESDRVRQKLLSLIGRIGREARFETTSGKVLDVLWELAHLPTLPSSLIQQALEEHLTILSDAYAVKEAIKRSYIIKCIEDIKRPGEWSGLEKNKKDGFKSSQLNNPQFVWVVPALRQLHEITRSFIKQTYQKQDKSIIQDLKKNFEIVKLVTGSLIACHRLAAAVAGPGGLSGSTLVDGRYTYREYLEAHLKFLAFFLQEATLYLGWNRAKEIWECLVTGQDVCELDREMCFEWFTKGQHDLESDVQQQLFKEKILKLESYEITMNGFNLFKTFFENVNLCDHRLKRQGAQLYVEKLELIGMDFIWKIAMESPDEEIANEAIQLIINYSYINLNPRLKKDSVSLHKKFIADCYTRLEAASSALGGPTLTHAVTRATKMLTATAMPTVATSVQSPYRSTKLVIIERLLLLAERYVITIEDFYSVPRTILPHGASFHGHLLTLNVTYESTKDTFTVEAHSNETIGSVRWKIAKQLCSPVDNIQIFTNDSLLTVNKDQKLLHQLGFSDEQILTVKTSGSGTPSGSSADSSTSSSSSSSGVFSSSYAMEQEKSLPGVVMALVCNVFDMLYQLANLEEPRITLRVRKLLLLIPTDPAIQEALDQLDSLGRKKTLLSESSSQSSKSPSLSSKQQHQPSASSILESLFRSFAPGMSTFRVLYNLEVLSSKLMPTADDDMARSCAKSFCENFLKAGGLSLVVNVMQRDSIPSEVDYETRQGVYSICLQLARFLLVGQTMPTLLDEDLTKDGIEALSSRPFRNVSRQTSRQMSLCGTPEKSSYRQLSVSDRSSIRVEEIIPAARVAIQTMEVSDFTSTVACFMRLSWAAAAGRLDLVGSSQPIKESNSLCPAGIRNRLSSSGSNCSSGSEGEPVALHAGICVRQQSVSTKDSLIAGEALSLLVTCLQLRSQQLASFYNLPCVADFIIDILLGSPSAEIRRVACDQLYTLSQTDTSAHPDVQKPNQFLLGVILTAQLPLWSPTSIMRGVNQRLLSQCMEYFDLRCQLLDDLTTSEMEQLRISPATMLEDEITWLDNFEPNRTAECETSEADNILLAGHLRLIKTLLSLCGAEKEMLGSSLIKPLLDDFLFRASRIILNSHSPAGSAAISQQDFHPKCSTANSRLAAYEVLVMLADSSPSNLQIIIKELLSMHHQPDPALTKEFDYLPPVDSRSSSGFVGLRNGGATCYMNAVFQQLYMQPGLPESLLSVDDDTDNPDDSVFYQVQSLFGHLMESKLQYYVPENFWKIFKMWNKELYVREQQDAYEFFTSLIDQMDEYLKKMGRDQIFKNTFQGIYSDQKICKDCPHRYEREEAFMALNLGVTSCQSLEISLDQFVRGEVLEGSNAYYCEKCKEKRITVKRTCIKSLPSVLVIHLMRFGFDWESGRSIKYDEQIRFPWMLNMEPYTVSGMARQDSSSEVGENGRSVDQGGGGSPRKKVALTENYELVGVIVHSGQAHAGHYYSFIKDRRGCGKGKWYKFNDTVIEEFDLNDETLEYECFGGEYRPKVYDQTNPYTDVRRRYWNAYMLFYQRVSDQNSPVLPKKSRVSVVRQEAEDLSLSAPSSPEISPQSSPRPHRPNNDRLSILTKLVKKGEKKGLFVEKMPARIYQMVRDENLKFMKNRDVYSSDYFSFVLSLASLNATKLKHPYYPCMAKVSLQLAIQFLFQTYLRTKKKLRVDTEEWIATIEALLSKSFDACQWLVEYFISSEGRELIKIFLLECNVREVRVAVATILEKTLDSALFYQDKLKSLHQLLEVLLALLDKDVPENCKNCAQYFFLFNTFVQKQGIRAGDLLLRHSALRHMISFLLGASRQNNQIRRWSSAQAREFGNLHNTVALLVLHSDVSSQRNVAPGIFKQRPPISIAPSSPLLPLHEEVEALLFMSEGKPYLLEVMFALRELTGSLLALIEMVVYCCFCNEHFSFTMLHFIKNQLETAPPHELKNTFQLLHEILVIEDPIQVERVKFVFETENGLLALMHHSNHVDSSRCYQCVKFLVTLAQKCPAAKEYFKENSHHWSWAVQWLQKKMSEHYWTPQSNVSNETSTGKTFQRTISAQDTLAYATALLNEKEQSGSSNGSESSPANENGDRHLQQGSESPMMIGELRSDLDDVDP

Row | Target | log2 ratio of Biotin-Ahx-Ub-VS probe labelling
1 | USP15 (UniProt Q9Y4E8) | -0.194
2 | USP24 (UniProt Q9UPU5) | -0.0634
3 | UCHL3 (UniProt P15374) | -0.252
4 | FAM105A (UniProt Q9NUU6) | -0.0646
5 | USP39 (UniProt Q53GS9) | 0.213
6 | USP28 (UniProt Q96RU2) | 0.02
7 | OTUB1 (UniProt Q96FW1) | -0.00568
8 | UniProt Q9UGI0 | -0.46
9 | UniProt Q8TE49 | -0.765
10 | OTUD7B (UniProt Q6GQQ9) | -1.16 (active)
11 | UCHL5 (UniProt Q9Y5K5) | -0.245
12 | PRPF8 (UniProt Q6P2Q9) | -0.0469
13 | UniProt Q5T2D3 | -0.0676
14 | USP38 (UniProt Q8NB14) | -0.219
15 | USP9X (UniProt Q93008) | -0.227
16 | VCPIP1 (UniProt Q96JH7) | -0.312
17 | USP34 (UniProt Q70CQ2) | -0.504
18 | USP48 (UniProt Q86UV5) | -0.156
19 | USP14 (UniProt P54578) | 0.0754
20 | BAP1 (UniProt Q92560) | -1.04 (active)

Same assay, conditions: compound concentration: 200uM; treatment time: 3 h

Row | Target | log2 ratio of Biotin-Ahx-Ub-VS probe labelling
21 | USP15 (UniProt Q9Y4E8) | -0.0271
22 | USP24 (UniProt Q9UPU5) | -0.175
23 | UCHL3 (UniProt P15374) | -0.294
24 | FAM105A (UniProt Q9NUU6) | 0.0452
25 | USP39 (UniProt Q53GS9) | -0.0479
26 | USP28 (UniProt Q96RU2) | -0.257
27 | OTUB1 (UniProt Q96FW1) | 0.00171
28 | UniProt Q9UGI0 | 0.243
29 | UniProt Q8TE49 | -1.08 (active)
30 | OTUD7B (UniProt Q6GQQ9) | -3.09 (active)
31 | UCHL5 (UniProt Q9Y5K5) | -0.19
32 | PRPF8 (UniProt Q6P2Q9) | -0.0301
33 | UniProt Q5T2D3 | -0.0477
34 | USP38 (UniProt Q8NB14) | -0.177
35 | USP9X (UniProt Q93008) | -0.123
36 | VCPIP1 (UniProt Q96JH7) | -0.217
37 | USP34 (UniProt Q70CQ2) | -0.364
38 | USP48 (UniProt Q86UV5) | -0.0443
39 | USP14 (UniProt P54578) | 0.244
40 | BAP1 (UniProt Q92560) | -2.81 (active)
